Test results from PubChem BioAssay (NCATS).
Inconclusive results are not listed. Values without a mark were called inactive. Active and inactive are the calls of the source. Calls come from the whole dose curve; as a rule, active = well fitted inhibition curve with a large enough effect; inconclusive = small, poorly fitted or top-dose-only effect; inactive = flat fitted curve, though single readings scatter.

Molecular target: Luciferin 4-monooxygenase (Photinus pyralis) (UniProt P08659)
Assay: Biochemical firefly luciferase enzyme assay for NPC (AID 624030);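 note: purified P. pyralis luciferase at 10 nM with luciferin and ATP substrate; 0% = DMSO and -100% = full luciferase inhibition by PTC124 control; nearly all actives have a fitted effect of over 70% in size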
Conditions: purified P. pyralis luciferase, luminescence, 5 min; series mostly up to 58.6 µM; activity change, negative = inhibition: at the top concentration
Procedure, shortened: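 Direct inhibition of firefly luciferase enzyme (10 nM final, 50 mM Tris Acetate) assessed by luminescence within 5 minutes. Percent activity scaled between DMSO and PTC124 positive control, with concentration-effect curves classified by fit quality and response.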

Sequence of Luciferin 4-monooxygenase (Photinus pyralis) (P08659 whole entry, looked up): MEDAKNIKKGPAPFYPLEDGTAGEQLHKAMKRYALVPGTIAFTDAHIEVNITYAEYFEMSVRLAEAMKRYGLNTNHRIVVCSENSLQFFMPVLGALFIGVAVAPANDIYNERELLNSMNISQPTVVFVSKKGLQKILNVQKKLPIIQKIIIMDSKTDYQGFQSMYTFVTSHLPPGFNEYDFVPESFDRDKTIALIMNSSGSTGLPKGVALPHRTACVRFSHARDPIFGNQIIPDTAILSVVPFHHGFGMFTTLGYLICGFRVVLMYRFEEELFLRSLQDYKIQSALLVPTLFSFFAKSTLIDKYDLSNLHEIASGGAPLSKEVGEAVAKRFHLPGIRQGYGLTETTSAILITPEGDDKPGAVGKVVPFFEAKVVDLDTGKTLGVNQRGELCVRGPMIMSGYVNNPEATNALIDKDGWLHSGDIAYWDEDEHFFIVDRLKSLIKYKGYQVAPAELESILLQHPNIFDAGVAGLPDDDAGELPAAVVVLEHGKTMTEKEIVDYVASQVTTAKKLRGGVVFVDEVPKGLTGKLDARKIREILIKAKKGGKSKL

SMILES | activity change, negative = inhibition | Potency
CC(CC(C#N)(c1ccccc1)c1ccccc1)N(C)C (stereo unspecified) | 3.85% [at 123 µM] | –
CC(Cc1ccc2c(c1)OCO2)NO (stereo unspecified) | -4.38% [at 123 µM] | –
CCCOC(=O)Cc1ccc(OCC(=O)N(CC)CC)c(OC)c1 | 0.0119% | –
CCC1(c2ccccc2)CCC(=O)NC1=O (stereo unspecified) | -4.42% | –
C[C@]12Cc3nonc3C[C@@H]1CC[C@@H]1[C@@H]2CC[C@@]2(C)[C@H]1CC[C@]2(C)O | -4.75% | –
CCc1cc(OC)c(C[C@H](C)N)cc1OC | 2.54% [at 123 µM] | –
Cc1ccc(O)cc1 | -3.89% | –
Clc1ccc(CO/N=C(\Cn2ccnc2)c2ccc(Cl)cc2Cl)c(Cl)c1 | 0.968% | –
c1ccc2c(c1)Sc1ccccc1N2CC1CN2CCC1CC2 (stereo unspecified) | 9.01% | –
Cc1c(Cl)c(=O)oc2cc(OP(=O)(OCCCl)OCCCl)ccc12 | 0.642% | –
O=C(O)CCCCCCNC1c2ccccc2CCc2ccccc21 | 1.54% | –
Cc1cccc(Cc2cnc[nH]2)c1C | -0.348% | –
CN1C(=O)[C@@H](NC(=O)c2cc3ccccc3[nH]2)N=C(c2ccccc2)c2ccccc21 | 0.0286% | –
Cc1nnc2n1-c1sc(CCC(=O)N3CCOCC3)cc1C(c1ccccc1Cl)=NC2 | – | inactive
CC(Cc1ccccc1)NCc1ccccc1Cl (stereo unspecified) | -5.67% | –
COc1cc(CC(C)N)cc2c1OCO2 (stereo unspecified) | 0.164% [at 123 µM] | –
CN(C)CCc1c[nH]c2cccc(O)c12 | -13% [at 123 µM] | –
O=C(N[C@@H]1N=C(c2ccccc2F)c2cccc3c2N(CC3)C1=O)c1cc2ccccc2[nH]1 | -5.47% | –
COc1cc(CC(C)N)c(OC)cc1Br (stereo unspecified) | – | inactive
CC1N=C(N)OC1c1ccccc1 (stereo unspecified) | -7.02% [at 123 µM] | –
CC[C@H](O)C(C[C@H](C)N(C)C)(c1ccccc1)c1ccccc1 | 4.65% [at 123 µM] | –
